ANO1 block – inhibitors of mouse TMEM16A calcium-activated chloride channel | HEK293 TMEM16A/YFP iodide influx fluorescence, ionomycin | normalized B-score (activity score, 25-100; higher = stronger inhibition) at 10 µM | hit rate 1.2% among 310,000 | AID 588511;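 active means ratio plate-corrected score three or more library SD toward inhibition, starting fluorescence score within five deviations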;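 further: score derived from kinetic fluorescence span divided by baseline fluorescence per well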
TMEM16A act – activators or potentiators of mouse TMEM16A chloride channel; Q8BHY3; HEK293 TMEM16A/YFP-H148Q/I152L, iodide quench fluorescence; hits give low values; B-score at 10 µM; hit rate 0.3% among 340,000; AID 623877;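 active means fluorescence-ratio B-score plate-corrected deviation score at least 3 library SD below zero, with starting fluorescence score within 5 deviations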;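 further: channel opened by trigger with iodide after compound preincubation; score built on the fluorescence ratio of max minus min over baseline; more negative score means more quench and so TMEM16A activation or potentiation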
CHT allo act – allosteric activators of human choline transporter CHT; Q9GZV3; CHT-expressing cells, membrane potential dye, choline EC20; hits give high values; LV-AA mutant CHT in HEK293 cells; B-score at 10 µM; hit rate 0.49% among 310,000;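 active means initial fluorescence not abnormally high and integrated response B-score, plate-corrected, over 3 SD above library mean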
CHT block – inhibitors of human choline transporter CHT; Q9GZV3; CHT-expressing cells, membrane potential dye, choline response; hits give low values; B-score at 10 µM; hit rate 0.86% among 310,000; AID 488975;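 active means B-score over 3 SD under the library average, and starting fluorescence ratio not unusually high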;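 further: choline stimulus applied at its EC90 after an EC20 pre-addition; B-score computed on integrated fluorescence ratio after choline addition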
TMEM16A reconf – reconfirmed blocker of mouse TMEM16A calcium-activated chloride channel; inhibition, % at 10 µM; hit rate 39% among 2,300; shares compounds with ANO1 block; HEK293 TMEM16A/YFP-H148Q, iodide quench fluorescence; ionomycin added to raise cell calcium;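 active means mean duplicate percent inhibition, scaled so buffer wells are 0 and the reference blocker 100, over three buffer SD above buffer mean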
HEK293 Ca mobil – counter-screen for TMEM16A inhibitors: effect on calcium mobilization | TMEM16A/YFP HEK293, Fluo4 calcium mobilization | shares compounds with ANO1 block | AID 652231 | calcium response (% of ionomycin), % at 10 µM | hit rate 2% among 2,300;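 active means duplicate-averaged calcium signal over 20% of the ionomycin maximum, relative to buffer baseline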;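 further: each well's signal is peak minus trough fluorescence divided by its pre-addition baseline; 0% = buffer wells and 100% = ionomycin wells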
YFP-HEK293 quench – acts in parental YFP-HEK293 cells lacking TMEM16A, counter-screen; 2,300 tested, under 10 active; iodide YFP quench, ionomycin; shares compounds with ANO1 block; YFP ratio F(max-min)/F0 at 10 µM;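 active means yellow fluorescent protein signal ratio exceeding the buffer control mean by over 5 SD of those controls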;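 further: ratio is mean of duplicate wells from kinetic YFP trace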
ClC-1 rat inh – blocks the rat ClC-1 voltage-dependent chloride channel | shares compounds with ANO1 block | CHO ClC-1-YFP, iodide influx fluorescence quench; iodide control reads 0, buffer control 100 | ratio percent, % at 10 µM | 2,300 tested, under 10 active | AID 652236;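 active means duplicate-mean ratio percent above the mean of iodide-only control wells, which defines zero, plus 5 of their SD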;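 further: higher percent means stronger block of ClC-1 iodide influx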
Numbers without * were called inactive; i = inactive; nt = no result shown. Compounds with a hit are over-represented: about 2.4% of the library has one in this group of screens.

SMILES	ANO1 block	TMEM16A act	CHT allo act	CHT block	TMEM16A reconf	HEK293 Ca mobil	YFP-HEK293 quench	ClC-1 rat inh
O=C(O)C1=C[C@H](c2ccc(Br)cc2)C[C@H](OCc2ccc(CO)cc2)O1	i	i	i	i	nt	nt	nt	nt
O=S(=O)(NCc1ccncc1)c1ccc(Br)s1	100*	i	i	i	i	i	-1.1	-18
CC(C)(C)c1ccc(CN(Cc2ccco2)Cc2nnnn2C2CCCC2)cc1	i	i	i	i	nt	nt	nt	nt
CN1CCN(Cc2c(C#N)c3ccccc3n2C)CC1	i	i	i	i	nt	nt	nt	nt
CN(C)c1ccc(N=Nc2nc3ccccc3n2C)cc1	i	i	i	i	nt	nt	nt	nt
CCCOc1ccc(Cn2cnc3ccccc32)cc1	25*	i	i	i	17%*	i	-1	-10
Nc1[nH]c2cc([N+](=O)[O-])ccc2c1-c1ccccn1	i	i	i	i	21%*	i	-0.67	13
Cc1cc(C)c(S(=O)(=O)c2ccccc2C)c(N(C)C)n1	i	i	i	i	nt	nt	nt	nt
CCC(C)N(C(=O)c1csnn1)C(C(=O)NC(C)(C)C)c1ccccc1 (configuration not stated)	i	nt	i	i	i	i	-1.2	2
COc1cc(/C=C2\C(=N)N3N=C(S(C)(=O)=O)SC3=NC2=O)ccc1OCCOc1ccc(C)cc1	25*	i	i	i	i	i	-1	-4
Cc1ccc(-n2c(C)cc(C(=O)COC(=O)c3c(C)noc3C)c2C)cc1	100*	i	i	i	i	i	-0.97	-16
COc1ccc(NC(=O)CN(C)S(=O)(=O)c2cnc[nH]2)cc1	i	i	i	i	nt	nt	nt	nt
CC1Cc2cc(-c3csc(NC(=O)Cc4cccs4)n3)ccc2N1S(C)(=O)=O (configuration not stated)	25*	i	i	i	22%*	i	-1.4	-4
COc1ccc(N2CCN(C(=O)c3ccc(C)c(Cl)c3)CC2)cc1	25*	i	i	i	i	i	-1	0
Cc1ccc(Nc2cc(C)c3ccc(O)cc3n2)cc1C	i	i	i	i	nt	nt	nt	nt
c1ccc(-c2nc(CSc3nnc(-c4cccs4)o3)cs2)cc1	100*	i	i	i	i	i	-1.2	-4
CCOC(=O)c1c(-c2ccc(C)cc2)csc1NC(=O)C1CC=CCC1C(=O)O (configuration not stated)	i	i	i	i	nt	nt	nt	nt
Cn1[nH]c(-c2ccccc2)c(/C=N/O)c1=O	i	i	i	i	nt	nt	nt	nt
CCn1c(SCC(=O)c2[nH]c(C)c(C(C)=O)c2C)nnc1-c1cccs1	25*	i	i	i	40%*	i	-0.86	-24
Cc1ccc(S(=O)(=O)/N=C2/NC(=O)/C(=C\c3ccccc3)S2)cc1	nt	i	nt	nt	nt	nt	nt	nt
COc1ccccc1CNC(=O)c1nn(-c2ccc(C)cc2)c(=O)c2c1c1ccccc1n2C	i	i	i	i	i	i	-1.3	-4
Cc1ccc2c(Cl)c(C)c(N3CCCCC3)nc2n1	i	i	i	i	nt	nt	nt	nt
CCCc1cc(C(N)=O)c(NC(C)=O)s1	100*	i	i	i	i	i	-0.92	-14
Cc1ccccc1NC(=O)CCCSc1nc2ccccc2s1	100*	i	i	i	i	i	-0.85	-12
Cc1ccc(C(=O)N(Cc2nc3ccccc3c(=O)[nH]2)C2CCCC2)cc1	100*	i	i	i	i	i	-1	-12
SMILES	ANO1 block	TMEM16A act	CHT allo act	CHT block	TMEM16A reconf	HEK293 Ca mobil	YFP-HEK293 quench	ClC-1 rat inh
Cc1cc(Nc2ccccc2)nc(NCc2ccccc2)n1	100*	i	i	i	i	i	-1.1	-24
Cc1ccc(OCC(=O)N/N=C\c2ccncc2)c(C)c1	i	i	i	i	nt	nt	nt	nt
Cc1cc([N+](=O)[O-])nn1CC(=O)NCc1ccccc1	i	i	i	i	nt	nt	nt	nt
Cc1ccc(NS(=O)(=O)c2ccc(C(=O)N3CC(C)CC(C)C3)cc2)cc1 (configuration not stated)	100*	-17*	10*	i	80%*	40%*	-1.1	-7
CC(C)N1CCC2(CC1)C(C#N)=C(N)NC(S)=C2C#N	i	nt	i	i	nt	nt	nt	nt
Cc1cc(C)cc(-n2c(C)cc(/C=N/NC(=O)CSc3ncccn3)c2C)c1	25*	i	i	i	i	i	-0.89	3
Cc1ccc(C(=O)NC(=S)NNC(=O)c2ccccc2)cc1	i	i	i	i	nt	nt	nt	nt
CCc1ccccc1NC(=O)CCN1C(=O)C2CC=CCC2C1=O (configuration not stated)	i	i	i	i	nt	nt	nt	nt
CC(C)Cn1c(Cc2ccccc2)n[nH]c1=S	100*	i	i	i	i	i	-1.2	-4
CCOC(=O)c1c(NC(=O)CN2CCN(C)CC2)sc(C(=O)Nc2ccccc2)c1C	i	i	i	i	nt	nt	nt	nt
CC1=CC(=C(C#N)C#N)C=C(C)N1CCC(C)C	i	i	i	i	nt	nt	nt	nt
CC(=O)c1cccc(NS(=O)(=O)c2ccc(N/C=C\C(=O)c3ccc(F)cc3)cc2)c1	100*	i	i	i	32%*	i	-1.1	-26
S=C(NCc1ccco1)Nc1cccc(Cl)c1	i	i	i	i	nt	nt	nt	nt
O=C(CSc1nc2ccccc2s1)Nc1ccc(N2CCOCC2)c(Cl)c1	100*	i	i	i	i	i	-1.1	-14
Cc1cc(Cl)c(S(=O)(=O)N2CCCCCC2)cc1OCC(=O)NC1CCCCC1	100*	i	i	i	24%*	i	-1.1	-16
Cc1ccc(-c2noc(CN3CCN(c4ccccc4F)CC3)n2)cc1	i	i	i	i	nt	nt	nt	nt
Cn1nc(-c2ccc(Cl)cc2)cc1NC(=O)CC(C)(C)CC(=O)O	i	i	i	i	nt	nt	nt	nt
Cc1cc(N=Nc2ccccc2C(=O)O)c(C)c(C)c1O	i	i	i	i	53%*	i	-1.2	-18
Cc1[nH]n(-c2ccccc2)c(=O)c1C(c1ccc(O)c([N+](=O)[O-])c1)c1c(C)[nH]n(-c2ccccc2)c1=O	100*	i	i	-6.1*	34%*	i	-0.92	-12
CCCSc1nc(C)cc(C)c1S(=O)(=O)c1ccccc1C	100*	i	i	i	i	i	-1.3	-4
